# Experimental data from PubChem BioAssay (NCATS).
# Inconclusive results are not listed. Unmarked numbers belong to inactive results. The source made the active and inactive calls. The call rests on the fitted dose curve; in most records, active means well fitted cell-killing curve with a large enough effect; inconclusive means small, poorly fitted or top-dose-only effect; inactive means flat fitted curve, though single readings scatter. Bridge positions count the residues as written; N and C are the ends. Square brackets hold non-standard residues; d marks the D form. Side chains are listed from the residue outwards. Peptide text beside a SMILES is read from it. * marks the point of attachment. Phg(4-OMe) = COc1ccc([C@H](N)C(=O)O)cc1; d(aIle) = CC[C@H](C)[C@@H](N)C(=O)O; d(aThr) = C[C@@H](O)[C@@H](N)C(=O)O; NMeF = CN[C@@H](Cc1ccccc1)C(=O)O; Isobutyryl = CC(C)C(=O)*
# Experiment: COV-362 Cancer Cell Toxicity qHTS against the NCATS CANVASS Library (AID 1347352)
# Details: COV-362 viability, CellTiter-Glo luminescence, 72 h; series mostly up to 38.3 µM; activity change, negative = cytotoxicity: at the top concentration
# Outline: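 First, 1000 cells go into each well and rest for 4 hours. Next, an 11-point dilution range is pinned in. Plates then incubate 72 hours before CellTiter-Glo addition and luminescence reading.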
# On the % scale 0 is the no-effect control and ±100 the full control effect; potency means the concentration at half of the fitted maximal effect.
SMILES,Potency,"activity change, negative = cytotoxicity"
CCC(=O)CCCCC[C@@H]1NC(=O)[C@H]2CCCCN2C(=O)[C@H](C(C)C)NC(=O)[C@H](Cc2cn(OC)c3ccccc23)NC1=O,18.8 µM (active),–
C/C=C(/C)c1c(Cl)c(O)c(C)c2c1Oc1c(Cl)c(O)c(Cl)c(C)c1C(=O)O2,–,-13.1%
C=CC(CCCCC)C1C(=O)NC(=O)C1C(=O)C1C(/C=C/C)C=CC2CC(C(=O)O)CC(C)C21 (configuration not stated),–,-24.4%
C=C1CC[C@@H](O[C@H]2C[C@@](O)([C@H](C)NC(=O)c3[nH]c(C)c(Cl)c3Cl)[C@H](O)[C@@H](C)O2)[C@@H]2C=C[C@H](C)C(/C(O)=C3/C(=O)[C@H](C(C)C)N([C@@H]4O[C@H](C)[C@H](OC(N)=O)[C@H](OC(C)=O)[C@@H]4OC)C3=O)[C@@H]12 (some centres not stated),–,-4.91%
COc1ccc([C@@H]2CC(=O)c3c(cc(O)c(C/C=C(\C)CCC=C(C)C)c3O)O2)cc1,–,1.08% [at 7.64 µM]
O=c1cc(-c2ccc(O)c(O)c2)oc2cc(O[C@@H]3O[C@H](CO)[C@@H](O)[C@H](O)[C@H]3O)cc(O)c12,–,-4.86%
CC[C@H](C)[C@H]1NC(=O)[C@@H](NC(=O)C(C)C)[C@@H](C)OC(=O)[C@H](COC(=O)CNC(C)=O)NC(=O)[C@@H]([C@@H](C)O)NC(=O)[C@H](Cc2ccccc2)N(C)C(=O)[C@H](c2ccc(OC)cc2)NC1=O (Isobutyryl-T[d(aIle)][Phg(4-OMe)][NMeF][d(aThr)]S([Gly-Ac]); ester 1-C),–,-2.3%
C[n+]1cc2cc(C(N)=O)[nH]c3c(=N)c(Cl)c(N)c1c23,–,1.8%
C/C1=C/[C@@H](C)[C@H](O)[C@@H](O)/C=C/CC/C=C/C(=O)O[C@@H]1[C@H](C)C(=O)CCCC1CC(=O)NC(=O)C1,–,-6.99%
CC(=O)Oc1cc2c(c(OC(C)=O)c1C1CCc3cc(Cl)c(Cl)n31)C(=O)n1c-2cc(Cl)c1Cl (configuration not stated),9.41 µM (active),–
C[C@]12CC[C@]3(C1)[C@H](CC2=O)C[C@@H](OC(=O)c1ccccc1)[C@H]1[C@](C)(C(=O)O)CCC[C@@]13C,–,-7.24%
CC(=O)O[C@H]1c2ccccc2-c2c3c(cc4c2[C@@H]1N(C(C)=O)CC4)OCO3,–,-26.1%
C=C[C@](Cl)(CBr)CCC=C(C)C,–,-9.7%
C=C1CC[C@@H](Br)C(C)(C)[C@]12CC=C(C)C(=O)C2,–,-14.1%
COc1cc2c(cc1OC)[C@@H](c1ccc3c(c1)OCO3)C(C)C(C)C2=O (some centres not stated),–,-27.3%
C[C@H]1C=C[C@H]2CCCC[C@@H]2[C@H]1C(=O)[C@H]1CC2=C(C(=O)O)CCN2C1=O,–,-3.65%
C/C(=C\[C@H](C)C(=O)/C=C/CC1CC(=O)NC(=O)C1)[C@@H]1OC(=O)/C=C/CC/C=C/C[C@@H](O)[C@@H]1C,2.36 µM (active),–
CC(C)[C@]12CC[C@@]3(C)[C@H](C)CC[C@H](O)[C@@]3(CC1)c1cc3c(cc12)[nH]c1ccccc13,–,-21.3%
CC(C)=CCC[C@]12c3cc4c(cc3CC[C@@]1(C)[C@H](C)CC[C@@H]2O)[nH]c1ccccc14,–,-24.1%
C=C(C)CC[C@H](Cc1c(O)cc(O)c2c1O[C@H](c1ccc(O)cc1)CC2=O)C(=C)C,–,-23.9%
COc1cc(/C=C/C(=O)OC[C@@H](Cc2ccc(O)c(OC)c2)[C@@H](COC(=O)/C=C/c2ccc(O)c(OC)c2)Cc2ccc(O)c(OC)c2)ccc1O,18.8 µM (active),–
C=CC(CCCCC)C1C(=O)NC(=O)C1C(=O)C1C2C(C)CC(C(=O)O)CC2CC1(O)C(=O)/C=C/C (configuration not stated),–,-1.83%
C[C@]12CCC[C@](C)(C(=O)O)[C@@H]1CC[C@@]1(C)c3cocc3CC[C@H]21,–,3.64%
COc1c(O)cc2c(c1O)C(=O)c1c(coc1C)C2=O,–,-17.1%
CC(C)C[C@@H]1c2c(O)c(C=O)c(O)c(C=O)c2O[C@]2(C)C=C[C@@H](C(C)C)C[C@H]12,–,-8.3%
COc1cc2c(c(O)c1O)C(=O)c1c(coc1C)C2=O,13.3 µM (active),–
CO[C@H]1[C@@H](OC(=O)/C(C)=C\[C@@H]2O[C@@H]2[C@H]2O[C@H]2C)[C@H](O)[C@H](OCC23C[C@@H]4[C@H](C)CC[C@H]4C4(C=O)CC2C=C(C(C)C)C34C(=O)O)O[C@@H]1C (some centres not stated),–,-11.7%
